Hit rate of the full screen: of about 340,000 compounds, about 4,500 (1.3%) were called active. Roughly 5% stayed inconclusive and do not appear here. The call rests on the fitted dose curve; in most records, active means well fitted inhibition curve with a large enough effect; inconclusive means small, poorly fitted or top-dose-only effect, or another doubt; inactive means no such curve, though single readings can be large or run the other way. What follows is part of a selection rich in actives, with near analogues and random picks from the rest. Entries that show only a call come without a potency.

Potency data for 40 molecules are collected here from PubChem BioAssay AID485314 (National Center for Advancing Translational Sciences (NCATS), 2010).
Potency means the concentration at half of the fitted maximal effect.

The assay addresses DNA polymerase beta (Homo sapiens) (UniProt P06746). Put plainly: qHTS Assay for Inhibitors of DNA Polymerase Beta. The note with it: Pol beta primer extension/strand displacement, fluorescence kinetic; series mostly up to 114 µM. The text has this:
The base excision repair system in human cells is a target for therapeutic modulation of the response to irradiation treatment and DNA-damaging drugs. A key enzyme in this system is the bi-functional DNA polymerase known as DNA polymerase Beta (Pol Beta). The following is a homogeneous kinetic assay to study the primer extension and strand-displacement reaction catalyzed by pol beta.
A stepwise description of the 1536-well assay is shown in next Table. Three microliters of reagents (buffer in column 3 and 4 as negative control and 10 nM Pol beta in columns 1, 2, and 5-48) was dispensed into 1,536-well black solid-bottomed plate. Compounds (23 nL) were transferred via Kalypsys pin tool equipped with 1536-pin array (10 nL slotted pins, V&P Scientific, San Diego, CA). The plates were incubated for 15 min at room temperature, and 1 uL substrate (50 nM final concentration) were added to start the reaction and immediately read at 0 min read on Viewlux reader. The plate were further incubated for 10 min at room temperature, and then read on Viewlux again. Throughout the screen, reagent bottle and all liquid lines were chilled and made light-tight to minimize reagent degradation. All screening operations were performed on a fully integrated robotic system (Kalypsys, San Diego, CA) containing one RX-130 and two RX-90 anthropomorphic robotic arms (Staubli, Duncan, SC). Library plates were screened starting from the lowest and proceeding to the highest concentration, and a double-dipping step of the highest concentration was required to access higher concentrations of compounds. Vehicle-only plates, with DMSO being pin-transferred to the entire column 5-48 compound area, were inserted uniformly at the beginning and the end of each library in order to monitor for and record any shifts in the background, which can be affected by reagent dispensers or loss in enzyme activity overtime. Screening data were corrected, normalized, and concentration-effect relationships were derived by using publicly-available curve fitting algorithms developed in-house (http://ncgc.nih.gov/pub/openhts). A four parameter Hill equation was fitted to the concentration-response data by minimizing the residual error between the modeled and observed responses.
In general terms: Quantitative high-throughput screening tests each substance at several concentrations.
In the case of `C=CCN(CC=C)C(=O)Nc1ccc(OCC)cc1`, the Potency entry was “inactive”.
In the case of `CC(C)(C)c1ccc(CN2C(=O)CN=C(c3ccccc3)c3ccccc32)cc1` it was “inactive”.
On to `OC(Cn1c2ccccc2c2ccccc21)C[n+]1ccccc1` (stereo not given), for which the Potency entry was “inactive”.
In the case of `Cc1cc(/C=C2/C(=O)NC(=O)N(Cc3ccco3)C2=O)c(C)n1-c1ccc(C(=O)O)cc1` it was 17.8 µM (active); in that of `O=C(CN1CCCC1=O)NCCc1ccccc1`, “inactive”.
On to `CCCCN1C2CCC1CC(OC(c1ccc(F)cc1)c1ccc(F)cc1)C2` (stereo not given), for which the Potency entry was “inactive”.
In the case of `CCN1CCN(c2nc3c(c(=O)[nH]2)CCC3)CC1` it was “inactive”.
Under `NCCc1c[nH]c2ccc(O)cc12` stands “inactive”; under `CN(C)c1ccc(/C=C2\CC3C4CC=C5CC(O)CCC5(C)C4CCC3(C)C2=O)cc1` (stereo not given), “inactive”; under `Cc1cccc(Cn2cccc(C(=O)Nc3ccc4c(c3)OCCO4)c2=O)c1`, “inactive”.
Under `CCN(CC)C(=O)c1ccc(NC(=O)c2sccc2-c2ccccc2)cc1` stands “inactive”; under `O=C(OCC1O[C@@H](OC(=O)c2cc(O)c(O)c(O)c2)[C@@H](OC(=O)c2cc(O)c(O)c(O)c2)[C@@H](OC(=O)c2cc(O)c(O)c(O)c2)[C@@H]1OC(=O)c1cc(O)c(O)c(O)c1)c1cc(O)c(O)c(O)c1` (stereo not given in full), 0.158 µM (active); under `Cc1cc2ccccn2c1C(C[N+](=O)[O-])c1c(F)cccc1Cl` (stereo not given), “inactive”.
Take `C=CCN1CCC23c4c5ccc(O)c4O[C@H]2C(=O)CC[C@@]3(O)C1C5` (stereo not given in full): the Potency entry was “inactive”.
In the case of `COc1ccccc1N=Nc1c(O)[nH]c(=S)[nH]c1=O` it was “inactive”; in that of `CCOC(=O)c1ncn2c1[C@@H]1CCCN1C(=O)c1cc(OC)ccc1-2`, “inactive”.
In the case of `CCOc1ccc(-c2cc(C)n3nc(C(=O)Nc4ccc(C)c(C)c4)cc3n2)cc1` it was 8.91 µM (active); in that of `O=C1NC(=O)N(Cc2ccco2)C(=O)/C1=C\c1cccn1CCOc1ccccc1`, “inactive”; in that of `CCOCCc1c(O)[nH]c(=S)[nH]c1=O`, 35.5 µM (active).
Under `COc1ccc(CN2C(=O)NC(=O)/C(=C\c3ccc(OC)c(OC)c3OC)C2=O)cc1` stands “inactive”; under `O=C1NC(=O)N(c2ccccc2)C(=O)/C1=C/c1ccc([N+](=O)[O-])s1`, “inactive”.
In the case of `COc1ccc2c3c1O[C@H]1C[C@@H](O)C=C[C@@]31CCN(C)C2`, the Potency result is “inactive”.
As to `O=C1NC(=O)N(c2ccc(F)cc2)C(=O)/C1=C/c1ccc2c(c1)CCCN2Cc1ccccc1`, the Potency result was “inactive”.
Under `Cc1nc2ccccc2c(=O)n1-c1ccc(Cl)cc1Cl` stands “inactive”; under `Cc1cccc(N2C(=O)NC(=O)/C(=C\c3cnn(-c4ccccc4)c3)C2=O)c1`, 39.8 µM (active).
Under `Cc1ccc(-c2nn(CCC#N)cc2C(=O)O)cc1C` stands “inactive”; under `COc1ccccc1N1CCN(C(CNC(=O)Oc2ccccc2)c2cccnc2)CC1` (stereo not given), “inactive”.
In the case of `Cc1ccc(-n2c(/C=C/c3cccc(C(F)(F)F)c3)nc3ccccc3c2=O)cc1` it was “inactive”.
On to `COc1ccc(N2C(=O)/C(=C/c3ccco3)C(=O)NC2=S)cc1`, for which the Potency is 2.82 µM (active).
In the case of `Cc1ccc(NC(=O)N(Cc2ccc3c(c2)OCO3)C2CCN(Cc3ccccc3)CC2)cc1F` it was “inactive”; in that of `O=C1CC(=O)N(Cc2ccccc2)C(=O)N1CCCCCCN1C(=O)CC(=O)N(Cc2ccccc2)C1=O`, 28.2 µM (active); in that of `N[C@@H](Cc1c[nH]c2ccccc12)c1nnc(SCc2c(F)cccc2Cl)o1`, “inactive”.
Under `Cc1nnc(NC(=O)c2cccn(Cc3cccc(F)c3)c2=O)s1` stands “inactive”; under `Cc1ccccc1N1C(=O)NC(=O)/C(=C\c2cc(C)n(C)c2C)C1=O`, “inactive”; under `C[N+]12CN3CN(CN(C3)C1)C2`, “inactive”.
Under `Cc1c(C(=O)O)cccc1-n1c(C)cc(/C=C2\C(=O)NC(=O)N(c3ccc4c(c3)OCO4)C2=O)c1C` stands 11.2 µM (active).
Turning to `Cc1cc(C=C2C(=O)NC(=O)NC2=O)c(C)n1-c1ccncc1`, the Potency result is “inactive”.
Under `COc1ccccc1N=C1SCCCN1C` stands “inactive”; under `O=Cc1cn(Cc2ccc(F)cc2Cl)c2ccccc12`, “inactive”.
Under `COc1cccc(N2C(=O)NC(=O)/C(=C\c3cn(C)c4ccccc34)C2=O)c1` stands “inactive”.
